# Laboratory results: the supplement of paper PMC6555819
# Columns and labels:
# Assay in all cases: PBM binding z-score (relative to random genomic background probes); higher = stronger binding; sequences stand for … in GC…GCGATTGACAGCGTAGAATGAAGG
# [1] = system: FXR:RXRa (NR concentration 270 nM, RXRa partner concentration 90 nM)
# Outline: (§1)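 Regression normalization was applied to scanned fluorescence from custom Agilent 4×180K protein-binding microarrays. Before scanning, arrays were incubated 1 h with ligand-free nuclear receptor dimers, and binding was detected with antibodies against each partner (one per run). Binding z-scores use the random background probes as reference.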
# [2] = system: LXRa:RXRa (NR concentration 270 nM, RXRa partner concentration 90 nM)
# Outline: as §1
# [3] = system: LXRa homodimer (NR concentration 270 nM)
# Outline: as §1
# [4] = system: LXRb:RXRa (NR concentration 270 nM, RXRa partner concentration 90 nM)
# Outline: as §1
# [5] = system: LXRb homodimer (NR concentration 270 nM)
# Outline: as §1
# [6] = system: PPARa:RXRa (NR concentration 270 nM, RXRa partner concentration 90 nM)
# Outline: as §1
# [7] = system: PPARg:RXRa (NR concentration 180 nM, RXRa partner concentration 90 nM)
# Outline: as §1
# [8] = system: PPARg:RXRa 270nM:90nM, anti-RXR (NR concentration 270 nM, RXRa partner concentration 90 nM)
# Outline: as §1
# [9] = system: PPARg:RXRa 30nM:10nM, anti-RXR (NR concentration 30 nM, RXRa partner concentration 10 nM)
# Outline: as §1
# [10] = system: PPARg:RXRa 90nM:30nM, anti-RXR (NR concentration 90 nM, RXRa partner concentration 30 nM)
# Outline: as §1
sequence,measurement,setting,value
TCTGCTAGGTCAACGATGGTCAGCCAATCTGCTA,PBM binding z-score,[1],3.5
same,PBM binding z-score,[2],2.9
same,PBM binding z-score,[3],-0.0342
same,PBM binding z-score,[4],1.57
same,PBM binding z-score,[5],-0.0158
same,PBM binding z-score,[6],3.17
same,PBM binding z-score,[7],2.73
same,PBM binding z-score,[8],3.17
same,PBM binding z-score,[9],1.79
same,PBM binding z-score,[10],2.48
TCTGCTAGGTCTGTTGGTCAGCTAACGAGCTGCC,PBM binding z-score,[1],-0.418
same,PBM binding z-score,[2],-0.439
same,PBM binding z-score,[3],-1.21
same,PBM binding z-score,[4],-0.715
same,PBM binding z-score,[5],0.485
same,PBM binding z-score,[6],-0.204
same,PBM binding z-score,[7],-1.23
same,PBM binding z-score,[8],0.384
same,PBM binding z-score,[9],0.834
same,PBM binding z-score,[10],0.687
CGTCCAATGTCAGAGAGGTCAGTGAATGCCGAGT,PBM binding z-score,[1],2.31
same,PBM binding z-score,[2],2.29
same,PBM binding z-score,[3],1.37
same,PBM binding z-score,[4],2.24
same,PBM binding z-score,[5],0.168
same,PBM binding z-score,[6],2.69
same,PBM binding z-score,[7],0.78
same,PBM binding z-score,[8],1.62
same,PBM binding z-score,[9],0.224
same,PBM binding z-score,[10],1.18
ATATGTAGGTTATCGGGTCCTTCAGTTTGCGCAT,PBM binding z-score,[1],0.663
same,PBM binding z-score,[2],0.859
same,PBM binding z-score,[3],0.528
same,PBM binding z-score,[4],0.856
same,PBM binding z-score,[5],0.389
same,PBM binding z-score,[6],3.24
same,PBM binding z-score,[7],5.01
same,PBM binding z-score,[8],4.43
same,PBM binding z-score,[9],1.77
same,PBM binding z-score,[10],3.45
CTACCATGGTGAACAAGGTCGTTGATTACTATTC,PBM binding z-score,[1],0.251
same,PBM binding z-score,[2],0.452
same,PBM binding z-score,[3],0.165
same,PBM binding z-score,[4],1.23
same,PBM binding z-score,[5],-0.219
same,PBM binding z-score,[6],1.07
same,PBM binding z-score,[7],0.161
same,PBM binding z-score,[8],0.378
same,PBM binding z-score,[9],-0.000193
same,PBM binding z-score,[10],0.175
TCTAGTAGATCAAGCAGGTTAAGAAAGCCTGAGT,PBM binding z-score,[1],-0.193
same,PBM binding z-score,[2],-0.025
same,PBM binding z-score,[3],-0.279
same,PBM binding z-score,[4],0.194
same,PBM binding z-score,[5],-0.909
same,PBM binding z-score,[6],0.517
same,PBM binding z-score,[7],-0.406
same,PBM binding z-score,[8],1.3
same,PBM binding z-score,[9],2.82
same,PBM binding z-score,[10],1.92
ATCTCTAGGTAAAGATAGTGCAGTGAATGCAAAT,PBM binding z-score,[1],0.222
same,PBM binding z-score,[2],1.16
same,PBM binding z-score,[3],0.00124
same,PBM binding z-score,[4],0.147
same,PBM binding z-score,[5],0.236
same,PBM binding z-score,[6],0.141
same,PBM binding z-score,[7],0.354
same,PBM binding z-score,[8],0.233
same,PBM binding z-score,[9],0.0457
same,PBM binding z-score,[10],0.565
TCTAGTTGGTCACGGAGGTCACACAGGACGGGTA,PBM binding z-score,[1],3.66
same,PBM binding z-score,[2],3.54
same,PBM binding z-score,[3],2.46
same,PBM binding z-score,[4],3.05
same,PBM binding z-score,[5],0.75
same,PBM binding z-score,[6],3.83
same,PBM binding z-score,[7],3.74
same,PBM binding z-score,[8],3.76
same,PBM binding z-score,[9],3.51
same,PBM binding z-score,[10],3.91
GCTGCTAGTTCAGGTTGGTCAGCTAACGGGTACG,PBM binding z-score,[1],-0.234
same,PBM binding z-score,[2],-0.0295
same,PBM binding z-score,[3],-0.196
same,PBM binding z-score,[4],-0.351
same,PBM binding z-score,[5],-0.495
same,PBM binding z-score,[6],-0.285
same,PBM binding z-score,[7],-0.479
same,PBM binding z-score,[8],-0.127
same,PBM binding z-score,[9],-0.906
same,PBM binding z-score,[10],-0.226
CCTGCTAGGTCAATGGTCAACTAAAGCAGCTCGC,PBM binding z-score,[1],3.09
same,PBM binding z-score,[2],2.16
same,PBM binding z-score,[3],-0.236
same,PBM binding z-score,[4],1.83
same,PBM binding z-score,[5],-0.0517
same,PBM binding z-score,[6],3.42
same,PBM binding z-score,[7],5.68
same,PBM binding z-score,[8],5.74
same,PBM binding z-score,[9],4.25
same,PBM binding z-score,[10],5.51
AGAACGAGGGCACGCTGAGTTGATATCAGAGTAG,PBM binding z-score,[1],0.635
same,PBM binding z-score,[2],0.337
same,PBM binding z-score,[3],-0.489
same,PBM binding z-score,[4],-0.0642
same,PBM binding z-score,[5],-0.77
same,PBM binding z-score,[6],2.02
same,PBM binding z-score,[7],2.14
same,PBM binding z-score,[8],1.79
same,PBM binding z-score,[9],0.489
same,PBM binding z-score,[10],1.22
CCGAGTTGGTTATGGGGCATTCAGGCAACGGTGA,PBM binding z-score,[1],0.0617
same,PBM binding z-score,[2],0.0147
same,PBM binding z-score,[3],-0.147
same,PBM binding z-score,[4],0.0515
same,PBM binding z-score,[5],-0.451
same,PBM binding z-score,[6],0.287
same,PBM binding z-score,[7],0.0793
same,PBM binding z-score,[8],0.583
same,PBM binding z-score,[9],-0.717
same,PBM binding z-score,[10],0.0357
CCTCGGAGGACAGAAGGTCCGAGCTGTCCGCTTT,PBM binding z-score,[1],-0.475
same,PBM binding z-score,[2],-0.736
same,PBM binding z-score,[3],-0.887
same,PBM binding z-score,[4],-1.15
same,PBM binding z-score,[5],-0.992
same,PBM binding z-score,[6],-1.11
same,PBM binding z-score,[7],-0.956
same,PBM binding z-score,[8],-1.22
same,PBM binding z-score,[9],-1.48
same,PBM binding z-score,[10],-1.44
CGTCCAAGGTCATAGGAGGTCCGTGAAGACAGAT,PBM binding z-score,[1],7.45
same,PBM binding z-score,[2],5.69
same,PBM binding z-score,[3],0.811
same,PBM binding z-score,[4],3.99
same,PBM binding z-score,[5],0.8
same,PBM binding z-score,[6],5.61
same,PBM binding z-score,[7],4.52
same,PBM binding z-score,[8],5.1
same,PBM binding z-score,[9],1.5
same,PBM binding z-score,[10],3.67
CCTAGCAGGCCAGGGTCACTAAAGCATTTCGCTT,PBM binding z-score,[1],1.78
same,PBM binding z-score,[2],1.59
same,PBM binding z-score,[3],-0.472
same,PBM binding z-score,[4],1.78
same,PBM binding z-score,[5],-1.37
same,PBM binding z-score,[6],3.06
same,PBM binding z-score,[7],0.442
same,PBM binding z-score,[8],1.2
same,PBM binding z-score,[9],-0.365
same,PBM binding z-score,[10],0.422
CCTTACGGGTCACTCCAGGTTATCGCATCGGAGT,PBM binding z-score,[1],4.86
same,PBM binding z-score,[2],7.44
same,PBM binding z-score,[3],2.05
same,PBM binding z-score,[4],5.17
same,PBM binding z-score,[5],0.292
same,PBM binding z-score,[6],4.26
same,PBM binding z-score,[7],3.02
same,PBM binding z-score,[8],3.76
same,PBM binding z-score,[9],0.874
same,PBM binding z-score,[10],2.38
CAAACTAGGTCACCGGAAGGTCAAAGTGCGCATG,PBM binding z-score,[1],6.51
same,PBM binding z-score,[2],6.25
same,PBM binding z-score,[3],5.26
same,PBM binding z-score,[4],5.66
same,PBM binding z-score,[5],1.52
same,PBM binding z-score,[6],6.36
same,PBM binding z-score,[7],9.79
same,PBM binding z-score,[8],7.84
same,PBM binding z-score,[9],5.91
same,PBM binding z-score,[10],7.97
TAGCCTAGGCCAGATCGGGCCAGTATACGCTATA,PBM binding z-score,[1],-0.616
same,PBM binding z-score,[2],-1.17
same,PBM binding z-score,[3],-0.865
same,PBM binding z-score,[4],-1.22
same,PBM binding z-score,[5],-1.15
same,PBM binding z-score,[6],-1.12
same,PBM binding z-score,[7],0.0311
same,PBM binding z-score,[8],-1.24
same,PBM binding z-score,[9],-0.873
same,PBM binding z-score,[10],-1.05
CCTAGTTAGTCAGGAGGTCACACACCGGATATGA,PBM binding z-score,[1],3.41
same,PBM binding z-score,[2],3.69
same,PBM binding z-score,[3],2.46
same,PBM binding z-score,[4],3.68
same,PBM binding z-score,[5],1.17
same,PBM binding z-score,[6],4.29
same,PBM binding z-score,[7],2.42
same,PBM binding z-score,[8],3.19
same,PBM binding z-score,[9],1.24
same,PBM binding z-score,[10],2.16
CCTTCTGGGCCATCAGGTCATTGATATCAACGTT,PBM binding z-score,[1],1.65
same,PBM binding z-score,[2],1.19
same,PBM binding z-score,[3],0.846
same,PBM binding z-score,[4],1.44
same,PBM binding z-score,[5],0.0435
same,PBM binding z-score,[6],2.69
same,PBM binding z-score,[7],2.21
same,PBM binding z-score,[8],3.33
same,PBM binding z-score,[9],1.09
same,PBM binding z-score,[10],2.63
TGTATTAGTTGAAGGGCAACCGACGAGTCCGTTT,PBM binding z-score,[1],0.551
same,PBM binding z-score,[2],0.588
same,PBM binding z-score,[3],0.228
same,PBM binding z-score,[4],0.491
same,PBM binding z-score,[5],0.587
same,PBM binding z-score,[6],0.462
same,PBM binding z-score,[7],0.102
same,PBM binding z-score,[8],0.95
same,PBM binding z-score,[9],0.864
same,PBM binding z-score,[10],0.871
TCTATTAGTTGAAGGGCAACCAACGAGTCCGTTT,PBM binding z-score,[1],0.452
same,PBM binding z-score,[2],0.763
same,PBM binding z-score,[3],0.54
same,PBM binding z-score,[4],0.694
same,PBM binding z-score,[5],0.122
same,PBM binding z-score,[6],0.554
same,PBM binding z-score,[7],-0.00575
same,PBM binding z-score,[8],1.94
same,PBM binding z-score,[9],3.75
same,PBM binding z-score,[10],2.69
ATCTCTAGGTAACCAAGTTCAGCGAATGCCGAAC,PBM binding z-score,[1],0.438
same,PBM binding z-score,[2],0.886
same,PBM binding z-score,[3],0.803
same,PBM binding z-score,[4],0.7
same,PBM binding z-score,[5],0.602
same,PBM binding z-score,[6],1.4
same,PBM binding z-score,[7],0.655
same,PBM binding z-score,[8],1.07
same,PBM binding z-score,[9],0.316
same,PBM binding z-score,[10],0.524
